For assay [1], the target named is Tyrosine-protein kinase SYK (Homo sapiens) (UniProt P43405). The following applies: at 10 µM.
Assay [2] concerns the target T1, Mitogen-activated protein kinase kinase kinase 7 (Homo sapiens) (UniProt O43318).
T1 sequence (whole entry): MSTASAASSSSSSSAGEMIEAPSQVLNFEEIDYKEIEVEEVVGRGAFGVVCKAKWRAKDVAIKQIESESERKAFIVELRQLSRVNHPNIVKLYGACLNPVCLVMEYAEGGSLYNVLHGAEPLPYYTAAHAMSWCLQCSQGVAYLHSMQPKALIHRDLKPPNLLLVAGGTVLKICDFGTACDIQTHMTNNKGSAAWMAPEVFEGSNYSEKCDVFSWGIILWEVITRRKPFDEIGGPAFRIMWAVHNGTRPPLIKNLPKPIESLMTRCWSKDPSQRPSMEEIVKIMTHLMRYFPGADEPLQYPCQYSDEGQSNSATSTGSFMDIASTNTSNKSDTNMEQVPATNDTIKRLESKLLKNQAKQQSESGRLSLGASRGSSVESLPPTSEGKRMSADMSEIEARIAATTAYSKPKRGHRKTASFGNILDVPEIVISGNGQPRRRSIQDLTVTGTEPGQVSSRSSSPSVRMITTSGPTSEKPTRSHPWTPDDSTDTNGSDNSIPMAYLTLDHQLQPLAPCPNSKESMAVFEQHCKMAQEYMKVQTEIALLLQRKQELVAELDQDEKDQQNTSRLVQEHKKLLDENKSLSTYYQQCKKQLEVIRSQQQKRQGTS
The settings on record: at 1 µM.

For assay [3], the target named is T1, Mitogen-activated protein kinase kinase kinase 7 (Homo sapiens). The following applies: at 10 µM.
Assay [4] addresses T2, Serine/threonine-protein kinase TAO1 (Homo sapiens) (UniProt Q7L7X3).
T2 sequence (whole entry): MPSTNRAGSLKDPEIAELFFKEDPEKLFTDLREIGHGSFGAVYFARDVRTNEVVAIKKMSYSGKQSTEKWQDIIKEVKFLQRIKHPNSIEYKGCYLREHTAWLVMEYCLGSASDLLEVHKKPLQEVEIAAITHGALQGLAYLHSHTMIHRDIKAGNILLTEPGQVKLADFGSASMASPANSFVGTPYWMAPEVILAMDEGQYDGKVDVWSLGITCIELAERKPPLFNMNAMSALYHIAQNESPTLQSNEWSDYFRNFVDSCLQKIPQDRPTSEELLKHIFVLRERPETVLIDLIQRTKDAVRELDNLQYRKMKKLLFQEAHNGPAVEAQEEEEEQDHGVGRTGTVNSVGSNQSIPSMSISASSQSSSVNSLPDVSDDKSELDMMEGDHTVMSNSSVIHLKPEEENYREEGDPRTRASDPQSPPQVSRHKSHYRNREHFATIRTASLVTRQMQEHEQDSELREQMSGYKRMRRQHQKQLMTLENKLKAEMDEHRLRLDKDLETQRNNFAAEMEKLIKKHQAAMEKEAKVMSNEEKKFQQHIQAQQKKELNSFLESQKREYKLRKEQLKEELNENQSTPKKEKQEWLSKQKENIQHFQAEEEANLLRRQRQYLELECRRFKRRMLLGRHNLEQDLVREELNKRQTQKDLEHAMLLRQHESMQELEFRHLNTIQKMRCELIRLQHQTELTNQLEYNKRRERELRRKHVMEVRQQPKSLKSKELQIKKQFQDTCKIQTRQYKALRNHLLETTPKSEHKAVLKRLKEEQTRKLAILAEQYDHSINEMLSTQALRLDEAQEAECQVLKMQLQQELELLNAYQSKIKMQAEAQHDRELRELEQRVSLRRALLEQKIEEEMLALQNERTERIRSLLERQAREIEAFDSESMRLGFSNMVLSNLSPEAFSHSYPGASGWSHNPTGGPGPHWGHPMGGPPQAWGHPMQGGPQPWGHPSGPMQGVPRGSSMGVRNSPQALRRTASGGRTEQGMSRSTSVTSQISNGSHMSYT
The settings on record: at 1 µM.

In assay [5] the target is T2, Serine/threonine-protein kinase TAO1 (Homo sapiens). The settings on record: at 10 µM.
The target of assay [6] is T3, Serine/threonine-protein kinase TBK1 (Homo sapiens) (UniProt Q9UHD2).
T3 sequence (whole entry): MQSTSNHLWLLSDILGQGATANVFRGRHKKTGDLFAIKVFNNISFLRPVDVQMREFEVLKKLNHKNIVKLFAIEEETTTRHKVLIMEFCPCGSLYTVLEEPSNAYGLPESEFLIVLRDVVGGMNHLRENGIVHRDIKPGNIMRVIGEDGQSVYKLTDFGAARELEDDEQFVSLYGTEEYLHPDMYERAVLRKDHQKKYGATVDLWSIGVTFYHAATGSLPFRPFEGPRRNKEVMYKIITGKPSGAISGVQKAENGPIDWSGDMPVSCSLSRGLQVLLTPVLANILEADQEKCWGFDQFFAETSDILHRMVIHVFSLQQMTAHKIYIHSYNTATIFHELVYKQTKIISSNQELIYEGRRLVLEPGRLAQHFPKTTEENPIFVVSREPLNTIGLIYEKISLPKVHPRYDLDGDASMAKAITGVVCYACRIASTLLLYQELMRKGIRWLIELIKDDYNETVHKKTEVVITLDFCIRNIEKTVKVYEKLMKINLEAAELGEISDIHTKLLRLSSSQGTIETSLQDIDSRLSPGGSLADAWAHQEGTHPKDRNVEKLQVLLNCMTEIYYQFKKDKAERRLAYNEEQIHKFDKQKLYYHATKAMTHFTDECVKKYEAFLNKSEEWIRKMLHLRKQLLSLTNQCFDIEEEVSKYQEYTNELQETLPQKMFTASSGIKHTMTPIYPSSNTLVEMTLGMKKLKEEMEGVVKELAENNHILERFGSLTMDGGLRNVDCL
The following applies: at 1 µM.

The target in assay [7] is T3, Serine/threonine-protein kinase TBK1 (Homo sapiens). The settings on record: at 10 µM.
Assay [8] deals with T4, Inhibitor of nuclear factor kappa-B kinase subunit alpha (Homo sapiens) (UniProt O15111).
T4 sequence (whole entry): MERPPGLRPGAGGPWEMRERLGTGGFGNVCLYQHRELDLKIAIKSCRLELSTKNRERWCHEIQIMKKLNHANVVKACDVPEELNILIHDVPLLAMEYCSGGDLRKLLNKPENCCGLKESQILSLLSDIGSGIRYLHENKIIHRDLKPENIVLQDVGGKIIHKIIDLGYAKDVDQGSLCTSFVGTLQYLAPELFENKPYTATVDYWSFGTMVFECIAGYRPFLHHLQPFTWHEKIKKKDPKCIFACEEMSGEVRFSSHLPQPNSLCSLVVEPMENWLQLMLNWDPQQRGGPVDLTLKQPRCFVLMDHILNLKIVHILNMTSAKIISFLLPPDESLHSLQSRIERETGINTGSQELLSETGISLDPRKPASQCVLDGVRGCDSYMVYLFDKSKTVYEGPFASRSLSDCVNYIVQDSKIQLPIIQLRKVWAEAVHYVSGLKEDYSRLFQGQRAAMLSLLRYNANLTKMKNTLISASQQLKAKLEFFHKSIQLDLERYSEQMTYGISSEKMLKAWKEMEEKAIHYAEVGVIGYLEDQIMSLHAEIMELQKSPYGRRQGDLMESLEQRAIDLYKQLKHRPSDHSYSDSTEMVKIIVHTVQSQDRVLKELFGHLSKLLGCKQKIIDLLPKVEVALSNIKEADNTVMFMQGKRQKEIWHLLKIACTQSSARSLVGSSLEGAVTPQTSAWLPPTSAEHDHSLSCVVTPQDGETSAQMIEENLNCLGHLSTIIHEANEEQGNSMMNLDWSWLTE
The settings on record: at 1 µM.

The target of assay [9] is T4, Inhibitor of nuclear factor kappa-B kinase subunit alpha (Homo sapiens). The following applies: at 10 µM.
Assay [10] addresses T5, Inhibitor of nuclear factor kappa-B kinase subunit beta (Homo sapiens) (UniProt O14920).
T5 sequence (whole entry): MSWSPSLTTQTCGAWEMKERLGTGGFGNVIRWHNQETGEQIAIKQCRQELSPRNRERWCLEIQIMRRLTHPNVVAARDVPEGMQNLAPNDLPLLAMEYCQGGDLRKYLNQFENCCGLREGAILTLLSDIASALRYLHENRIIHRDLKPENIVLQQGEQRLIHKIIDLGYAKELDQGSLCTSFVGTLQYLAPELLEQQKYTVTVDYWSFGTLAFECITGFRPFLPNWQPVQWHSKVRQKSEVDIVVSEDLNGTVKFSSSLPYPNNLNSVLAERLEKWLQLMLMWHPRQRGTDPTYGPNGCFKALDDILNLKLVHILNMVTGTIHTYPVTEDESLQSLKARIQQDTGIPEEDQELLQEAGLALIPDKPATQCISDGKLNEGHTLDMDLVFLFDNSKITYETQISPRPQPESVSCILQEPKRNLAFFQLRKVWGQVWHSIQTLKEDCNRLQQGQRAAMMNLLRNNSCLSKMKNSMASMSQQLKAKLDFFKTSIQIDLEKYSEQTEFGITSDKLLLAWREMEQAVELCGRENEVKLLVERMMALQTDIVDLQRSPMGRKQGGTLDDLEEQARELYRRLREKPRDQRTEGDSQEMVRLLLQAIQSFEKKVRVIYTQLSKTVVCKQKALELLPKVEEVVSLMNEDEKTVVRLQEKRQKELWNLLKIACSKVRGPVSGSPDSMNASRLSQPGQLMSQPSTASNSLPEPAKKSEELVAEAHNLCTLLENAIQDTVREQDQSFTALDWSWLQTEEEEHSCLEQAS
The following applies: at 1 µM.

In assay [11] the target is T5, Inhibitor of nuclear factor kappa-B kinase subunit beta (Homo sapiens). The following applies: at 10 µM.
Assay [12] deals with Insulin receptor (Homo sapiens) (UniProt P06213). The following applies: at 1 µM.
Insulin receptor (Homo sapiens), sequence (P06213 28-758 limits assumed): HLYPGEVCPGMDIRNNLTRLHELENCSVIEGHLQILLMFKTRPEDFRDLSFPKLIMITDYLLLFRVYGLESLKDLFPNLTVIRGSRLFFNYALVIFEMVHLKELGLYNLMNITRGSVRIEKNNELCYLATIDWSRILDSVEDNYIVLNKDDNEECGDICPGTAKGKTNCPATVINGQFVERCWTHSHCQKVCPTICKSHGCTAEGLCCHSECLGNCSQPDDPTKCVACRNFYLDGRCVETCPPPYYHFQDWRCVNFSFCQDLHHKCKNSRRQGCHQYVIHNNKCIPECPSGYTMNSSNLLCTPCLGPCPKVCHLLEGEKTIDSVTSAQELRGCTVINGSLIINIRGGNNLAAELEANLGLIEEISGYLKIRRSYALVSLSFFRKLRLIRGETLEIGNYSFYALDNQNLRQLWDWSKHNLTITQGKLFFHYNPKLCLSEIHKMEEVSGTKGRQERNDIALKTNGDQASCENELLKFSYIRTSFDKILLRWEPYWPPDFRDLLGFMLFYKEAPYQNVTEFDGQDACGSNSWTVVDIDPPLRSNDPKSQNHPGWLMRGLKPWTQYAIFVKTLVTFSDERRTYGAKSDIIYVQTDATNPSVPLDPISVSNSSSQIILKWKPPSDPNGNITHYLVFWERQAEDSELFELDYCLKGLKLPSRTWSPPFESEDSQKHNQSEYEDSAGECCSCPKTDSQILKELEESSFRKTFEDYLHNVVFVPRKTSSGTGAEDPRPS
Insulin receptor (Homo sapiens), sequence (P06213 763-1382 limits assumed): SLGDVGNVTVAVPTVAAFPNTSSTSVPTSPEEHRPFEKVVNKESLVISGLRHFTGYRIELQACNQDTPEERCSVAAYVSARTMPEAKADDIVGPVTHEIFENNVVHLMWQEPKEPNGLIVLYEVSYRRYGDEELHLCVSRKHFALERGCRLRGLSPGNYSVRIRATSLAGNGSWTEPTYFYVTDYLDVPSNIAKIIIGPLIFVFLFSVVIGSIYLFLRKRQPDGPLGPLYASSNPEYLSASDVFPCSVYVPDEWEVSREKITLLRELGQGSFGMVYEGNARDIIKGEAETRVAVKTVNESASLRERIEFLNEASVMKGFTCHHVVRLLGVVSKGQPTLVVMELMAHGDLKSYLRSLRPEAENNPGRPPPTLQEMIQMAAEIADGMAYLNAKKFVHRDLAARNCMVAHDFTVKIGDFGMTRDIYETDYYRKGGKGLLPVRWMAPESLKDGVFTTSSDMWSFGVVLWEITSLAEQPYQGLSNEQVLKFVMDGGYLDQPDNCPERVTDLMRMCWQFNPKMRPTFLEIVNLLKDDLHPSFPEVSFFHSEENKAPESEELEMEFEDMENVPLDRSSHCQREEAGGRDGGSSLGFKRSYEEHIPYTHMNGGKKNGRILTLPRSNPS
Assay [13] has as its target T6, Serine/threonine-protein kinase TAO2 (Homo sapiens) (UniProt Q9UL54).
T6 sequence (whole entry): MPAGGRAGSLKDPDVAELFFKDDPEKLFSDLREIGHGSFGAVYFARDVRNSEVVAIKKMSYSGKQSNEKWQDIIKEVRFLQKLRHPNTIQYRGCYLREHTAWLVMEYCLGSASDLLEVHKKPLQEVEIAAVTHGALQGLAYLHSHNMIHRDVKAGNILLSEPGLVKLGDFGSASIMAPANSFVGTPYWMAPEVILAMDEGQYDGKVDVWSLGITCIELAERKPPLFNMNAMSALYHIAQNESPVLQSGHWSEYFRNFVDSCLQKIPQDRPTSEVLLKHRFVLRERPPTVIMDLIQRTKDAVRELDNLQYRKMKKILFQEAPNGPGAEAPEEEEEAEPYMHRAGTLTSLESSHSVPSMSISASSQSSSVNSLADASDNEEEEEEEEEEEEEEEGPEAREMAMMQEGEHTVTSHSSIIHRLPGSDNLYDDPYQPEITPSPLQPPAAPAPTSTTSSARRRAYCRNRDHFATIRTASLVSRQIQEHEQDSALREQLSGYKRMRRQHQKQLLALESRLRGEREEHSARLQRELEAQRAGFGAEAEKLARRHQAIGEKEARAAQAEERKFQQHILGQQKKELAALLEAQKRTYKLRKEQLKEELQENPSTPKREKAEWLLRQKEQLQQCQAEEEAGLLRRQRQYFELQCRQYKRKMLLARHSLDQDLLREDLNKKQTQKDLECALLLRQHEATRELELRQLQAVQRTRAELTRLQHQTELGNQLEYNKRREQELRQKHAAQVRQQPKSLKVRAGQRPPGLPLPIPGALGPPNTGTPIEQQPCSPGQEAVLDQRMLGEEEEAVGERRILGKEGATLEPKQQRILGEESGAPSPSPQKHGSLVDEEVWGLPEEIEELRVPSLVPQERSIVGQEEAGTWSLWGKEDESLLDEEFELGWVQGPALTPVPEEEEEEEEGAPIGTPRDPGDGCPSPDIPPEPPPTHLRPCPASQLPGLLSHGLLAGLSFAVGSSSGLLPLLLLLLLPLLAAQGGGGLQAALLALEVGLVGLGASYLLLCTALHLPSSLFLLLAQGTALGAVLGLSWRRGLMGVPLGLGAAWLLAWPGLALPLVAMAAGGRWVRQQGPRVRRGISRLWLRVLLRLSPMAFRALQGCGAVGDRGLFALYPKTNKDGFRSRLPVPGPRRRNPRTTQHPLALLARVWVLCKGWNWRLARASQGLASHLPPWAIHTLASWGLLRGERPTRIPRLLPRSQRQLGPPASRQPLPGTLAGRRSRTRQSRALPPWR
The following applies: at 10 µM.

Assay [14] has as its target T7, Serine/threonine-protein kinase TAO3 (Homo sapiens) (UniProt Q9H2K8).
T7 sequence (whole entry): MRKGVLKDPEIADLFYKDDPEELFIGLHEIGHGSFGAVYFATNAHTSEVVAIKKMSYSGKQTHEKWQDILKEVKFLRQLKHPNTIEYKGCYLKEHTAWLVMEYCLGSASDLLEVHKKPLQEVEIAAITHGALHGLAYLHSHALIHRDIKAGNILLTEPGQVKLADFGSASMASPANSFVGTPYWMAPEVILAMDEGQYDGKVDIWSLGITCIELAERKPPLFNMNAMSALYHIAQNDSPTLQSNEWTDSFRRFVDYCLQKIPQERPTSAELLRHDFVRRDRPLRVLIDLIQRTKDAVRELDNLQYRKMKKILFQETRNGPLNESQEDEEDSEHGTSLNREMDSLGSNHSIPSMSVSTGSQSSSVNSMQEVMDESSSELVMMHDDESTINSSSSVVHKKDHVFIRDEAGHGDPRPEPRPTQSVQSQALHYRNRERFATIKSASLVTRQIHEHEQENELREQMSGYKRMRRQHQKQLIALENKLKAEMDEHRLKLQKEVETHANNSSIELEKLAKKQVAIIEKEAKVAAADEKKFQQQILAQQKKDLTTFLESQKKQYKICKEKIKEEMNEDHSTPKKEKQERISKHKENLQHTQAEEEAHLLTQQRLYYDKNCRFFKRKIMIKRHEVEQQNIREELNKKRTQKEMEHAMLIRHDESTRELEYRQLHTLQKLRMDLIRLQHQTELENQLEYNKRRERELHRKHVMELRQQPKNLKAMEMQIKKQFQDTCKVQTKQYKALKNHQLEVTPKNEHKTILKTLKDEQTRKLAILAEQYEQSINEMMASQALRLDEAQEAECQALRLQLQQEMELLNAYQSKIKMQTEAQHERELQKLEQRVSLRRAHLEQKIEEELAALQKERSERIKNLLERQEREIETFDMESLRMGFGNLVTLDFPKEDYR
The following applies: at 10 µM.

Turning to `COc1ccc(-c2cnc3c(-c4ccsc4)cnn3c2)cc1`, the residual activity amounted to 95% in assay [1]; 99% in assay [2]; 97% in assay [3]; 97% in [4]; 97% in [5]; 97% in assay [6]. Besides, the residual activity came to 85% in assay [7]; 91% in assay [8]; 90% in [9]; 100% in [10]; 95% in [11]; 91% in assay [12].

Regarding `CSc1nc(-c2ccc(F)cc2)c(-c2ccnc(NC(C)c3ccccc3)c2)[nH]1` (stereo not drawn), the residual activity in assay [1] worked out at 75%; in assay [2], 101%; in assay [3], 93%; in [4], 102%; in [5] it was 83%; in assay [13], 83%. The residual activity in assay [14] is 91%; in assay [6] it was 102%; in assay [7] it was 77%; in [9], 95%; in assay [12], 126%.

The record behind these values is ChEMBL document CHEMBL2218924, “A broad activity screen in support of a chemogenomic map for kinase signalling research and drug discovery” (Biochem J, 2013).
